From paper PMC5540273 (PLoS ONE, 2017)

How the values were obtained:
Conditions in all cases: concentration: 1 μM, replicates: in singlicate; n = 1
BTK = test system: BTK
BUB1 = test system: BUB1
CAMK1B = test system: CAMK1B
CAMK1D = test system: CAMK1D
CAMK1G = test system: CAMK1G
CAMK1 = test system: CAMK1
CAMK2A = test system: CAMK2A
CAMK2B = test system: CAMK2B
CAMK2D = test system: CAMK2D
CAMK2G = test system: CAMK2G
CAMK4 = test system: CAMK4
CAMKK1 = test system: CAMKK1
CAMKK2 = test system: CAMKK2
CASK = test system: CASK
CDC2L1 = test system: T1, CDC2L1
T1 construct: gene CDK11B

CDC2L2 = test system: CDC2L2
CDC2L5 = test system: T2, CDC2L5
T2 construct: gene CDK13

CDK11 = test system: T3, CDK11
T3 construct: gene CDK19

CDK2 = test system: CDK2
CDK3 = test system: CDK3
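Note: KINOMEscan kinase panel screen.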

Row | SMILES | %Inh (BTK) | %Inh (BUB1) | %Inh (CAMK1B) | %Inh (CAMK1D) | %Inh (CAMK1G) | %Inh (CAMK1) | %Inh (CAMK2A) | %Inh (CAMK2B) | %Inh (CAMK2D) | %Inh (CAMK2G) | %Inh (CAMK4) | %Inh (CAMKK1) | %Inh (CAMKK2) | %Inh (CASK) | %Inh (CDC2L1) | %Inh (CDC2L2) | %Inh (CDC2L5) | %Inh (CDK11) | %Inh (CDK2) | %Inh (CDK3)
1 | CCCCc1nn2ncccc2c1-c1ccnc(NC2CC2)n1 [GW684374] | 0% | 91.3% | 12% | 5% | 9% | 9% | 0% | 0% | 12% | 7% | 0% | 0% | 14% | 0% | 0% | 11% | 0% | 5% | 0% | 0%
2 | O=C(Nc1n[nH]c2nc(-c3ccco3)c(Br)cc12)C1CCN(Cc2ccccc2)C1.O=C(O)[C@H](O)[C@@H](O)C(=O)O (stereo not drawn) [SB-742034] | 0% | 0% | 0% | 22% | 10% | 29% | 30% | 20% | 7% | 17% | 0% | 20% | 25% | 40% | 20% | 36% | 44% | 0% | 13% | 0%
3 | CCn1c(-c2c(N)noc2C)nc2cnccc21 [SB-737856] | 0% | 20% | 0% | 0% | 0% | 0% | 0% | 0% | 0% | 0% | 0% | 13% | 0% | 0% | 0% | 8% | 98.8% | 7% | 0% | 0%
4 | Nc1nccc(-c2c(-c3ccc(F)cc3)ncn2C2CCN(Cc3ccccc3)CC2)n1 [SB-219980] | 0% | 38% | 56% | 0% | 0% | 12% | 0% | 0% | 0% | 0% | 13% | 2% | 0% | 0% | 7% | 38% | 0% | 1% | 0% | 0%
5 | COc1cccc(CNC(=O)NC2CCN(c3ccnc(Nc4ccc(F)cc4)n3)C2)c1 (stereo not drawn) [GSK1379723] | 0% | 27% | 23% | 14% | 0% | 14% | 0% | 0% | 0% | 82% | 0% | 79% | 78% | 27% | 0% | 0% | 0% | 0% | 0% | 6%
6 | COc1ccc(CSc2nnc(-c3ccc4nccn4c3)o2)cc1C(F)(F)F | 15% | 0% | 8% | 0% | 22% | 5% | 2% | 32% | 11% | 16% | 0% | 0% | 0% | 15% | 4% | 5% | 50% | 40% | 0% | 4%
7 | CS(=O)(=O)CCNCc1nc(-c2ccc3ncnc(Nc4ccc(OCc5ccccc5)c(Cl)c4)c3c2)cs1.Cl [GW582764] | 35% | 62% | 4% | 3% | 0% | 9% | 0% | 0% | 1% | 18% | 0% | 0% | 7% | 5% | 0% | 0% | 0% | 0% | 0% | 1%
8 | Cc1nccc(-c2c(-c3ccc(F)cc3)ncn2CCCN2CCOCC2)n1.Cl [SB-282975] | 6% | 0% | 0% | 0% | 0% | 0% | 0% | 0% | 7% | 0% | 6% | 9% | 0% | 21% | 100% | 23% | 5% | 11% | 37% | 26%
9 | O=C1NC(=O)C(c2ccc(Cl)cc2)=C1Nc1cccc(Cl)c1 [SB-317651] | 0% | 0% | 3% | 4% | 0% | 0% | 0% | 0% | 0% | 0% | 29% | 7% | 5% | 27% | 0% | 4% | 0% | 6% | 0% | 8%
10 | Cc1ccc(-c2nc(Nc3ccncc3)c3ccccc3n2)s1 [GSK189015] | 0% | 34% | 27% | 12% | 2% | 15% | 0% | 0% | 12% | 24% | 26% | 0% | 7% | 0% | 0% | 17% | 0% | 9% | 24% | 0%
11 | COC(=O)C(Cc1ccccc1)NC(=O)NC1CCN(c2ccnc(Nc3ccc(F)cc3)n2)C1 (stereo not drawn) [GSK1379714] | 30% | 32% | 34% | 4% | 9% | 2% | 0% | 0% | 8% | 24% | 9% | 19% | 9% | 4% | 0% | 18% | 0% | 48% | 0% | 6%
12 | O=C(Nc1n[nH]c2nc(-c3cccs3)c(Br)cc12)C1CCCC1 [SB-743341] | 26% | 0% | 0% | 16% | 0% | 18% | 9% | 12% | 2% | 0% | 0% | 7% | 0% | 12% | 1% | 0% | 13% | 0% | 75% | 67%
13 | CC(=O)c1cccc(NC(=O)NC2CCN(c3ccnc(Nc4ccc(F)cc4)n3)C2)c1 (stereo not drawn) [GSK1379710] | 0% | 33% | 39% | 16% | 7% | 20% | 0% | 0% | 4% | 32% | 0% | 26% | 24% | 6% | 0% | 17% | 0% | 80% | 8% | 6%
14 | Cc1ccc(NC(=O)Nc2ccc(Cl)cc2)cc1-c1ccc(C(=O)Nc2ccncc2)cc1 [GSK1398472] | 0% | 43% | 34% | 13% | 0% | 10% | 0% | 0% | 0% | 13% | 0% | 0% | 0% | 21% | 0% | 13% | 0% | 8% | 0% | 8%
15 | Cc1ccc(NC(=O)Nc2ccccc2)cc1-c1ccc(C(=O)Nc2ccncc2)cc1 [GSK1398471] | 0% | 0% | 13% | 20% | 0% | 15% | 0% | 0% | 0% | 9% | 0% | 0% | 19% | 0% | 0% | 13% | 0% | 11% | 1% | 0%
16 | COc1nccc(-c2c(-c3ccc(F)cc3)ncn2CCCN2CCOCC2)n1 [SB-282852] | 33% | 0% | 29% | 0% | 0% | 0% | 0% | 0% | 0% | 0% | 17% | 10% | 3% | 8% | 0% | 0% | 28% | 3% | 0% | 6%
17 | Cc1c(Cn2c3ccccc3n3c(=O)cc(N4CCOCC4)nc23)cccc1C(F)(F)F [GSK2306394] | 0% | 3% | 13% | 20% | 0% | 5% | 0% | 0% | 9% | 7% | 8% | 69% | 5% | 0% | 100% | 0% | 0% | 0% | 0% | 0%
18 | Fc1ccc(-c2nc3n(c2-c2ccncc2)CCS3)cc1 [GI98581] | 0% | 53% | 31% | 1% | 0% | 0% | 0% | 0% | 3% | 14% | 0% | 8% | 0% | 20% | 0% | 0% | 0% | 7% | 6% | 24%
19 | CNc1cc(-c2ccc3c(N)n[nH]c3c2)nc(N)n1 [GSK2224810] | 0% | 53% | 8% | 23% | 0% | 24% | 0% | 13% | 7% | 21% | 0% | 5% | 11% | 6% | 3% | 30% | 0% | 8% | 0% | 9%
20 | Nc1ncnc2occ(-c3ccc4c(c3)CCN4C(=O)Cc3cc(F)ccc3F)c12 [GSK2645446] | 0% | 0% | 0% | 8% | 9% | 6% | 0% | 0% | 14% | 20% | 0% | 0% | 13% | 0% | 0% | 12% | 0% | 81% | 0% | 0%
21 | O=c1cc(N2CCOCC2)nc2n(Cc3cccc(Cl)c3Cl)c3ccccc3n12 [GSK2299009] | 0% | 0% | 34% | 36% | 13% | 43% | 0% | 0% | 21% | 33% | 9% | 27% | 29% | 10% | 0% | 11% | 0% | 94.4% | 0% | 29%
